High-throughput results deposited in PubChem by The Scripps Research Institute Molecular Screening Center.
CHO-K1 Ca ag: counter-screen for M1 agonists: effect in parental CHO-K1 cells. Fluo-8 calcium fluorescence; scaled to maximal ATP response, vehicle zero. activation, % at 3 µM. hit rate 0.48% among 360,000. AID 602248; in the data active means activation above about 15%;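 further: untransfected CHO-K1 host cells lacking M1 receptor as counterscreen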
CHO-K1 Ca antag: counter-screen for M1 antagonists: effect in parental CHO-K1 cells. ATP-induced calcium, Fluo-8 fluorescence. inhibition, % at 3 µM. hit rate 0.6% among 360,000;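 active means inhibition above a per-plate cutoff, the plate's mean sample inhibition plus 3 SD, cut at about 24% in these data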
M1 antag: antagonists of human M1 muscarinic receptor; AID 588852; P11229; hit rate 1.3% among 360,000; CHO-K1 hM1, Fluo-8 calcium fluorescence, ACh EC80 antagonist; inhibition, % at 3 µM;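 active means percent inhibition above its own plate's cutoff, namely the mean of that plate's compound wells plus 3 SD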;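 further: peak over basal fluorescence ratio during 140 s after agonist addition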
Target sequence (P11229 whole entry, looked up): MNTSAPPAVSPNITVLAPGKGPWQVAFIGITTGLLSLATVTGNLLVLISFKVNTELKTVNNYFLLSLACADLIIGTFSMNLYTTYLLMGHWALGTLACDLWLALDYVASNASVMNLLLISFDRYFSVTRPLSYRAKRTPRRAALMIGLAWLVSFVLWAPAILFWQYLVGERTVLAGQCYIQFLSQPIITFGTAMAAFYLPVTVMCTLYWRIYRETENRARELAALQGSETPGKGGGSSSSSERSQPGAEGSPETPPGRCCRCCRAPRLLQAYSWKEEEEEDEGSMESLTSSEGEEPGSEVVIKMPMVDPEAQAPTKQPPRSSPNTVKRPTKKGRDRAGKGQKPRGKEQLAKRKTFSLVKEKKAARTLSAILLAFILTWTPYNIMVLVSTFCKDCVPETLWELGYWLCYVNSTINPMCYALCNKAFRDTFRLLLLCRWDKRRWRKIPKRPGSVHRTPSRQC
M1 PAM: human CHRM1 positive allosteric modulation; P11229; activation, % at 3 µM; hit rate 0.088% among 360,000; CHO-K1 hM1, Fluo-8 calcium fluorescence, ACh EC20; 0% = ACh EC20, 100% = maximal ACh; in the data active means activation above about 19%, passing the limit was not always enough
CHRM1 agonist: human M1 muscarinic receptor agonism | P11229 | CHO-K1 hM1, Fluo-8 calcium fluorescence, agonist mode; 0% DMSO, 100% acetylcholine EC100 | activation, % at 3 µM | hit rate 0.33% among 360,000 | AID 588814;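 active means activation above the run's mean compound activation plus 3 SD, cut at about 16% in these data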;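 further: peak over basal fluorescence ratio within a 140 s kinetic read after compound addition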
M1 PAM parental: M1 PAM counterscreen hit in parental CHO-K1 cells | ATP EC20, Fluo-8 calcium fluorescence; 0% at ATP EC20, 100% at ATP max | activation, % at 3 µM | hit rate 0.02% among 360,000;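 active means activation above the run cutoff, the mean activation of all test compounds plus 3 SD, cut at about 40% in these data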;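 further: peak over basal fluorescence ratio in a 140 s read after ATP addition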
Each line names hits and unclear results; the compound was inactive in the other large screens; ! = a repeat was not active. A selection: hits, their analogues and other compounds. The true share with any hit is near 2.4%.

CCC1CCCCN1CCCNC(=O)CSc1nc2nc(C)c(Cc3ccccc3)c(C)n2n1 (stereo unspecified)	M1 antag 25
Cc1[nH]c(=O)[nH]c(=O)c1S(=O)(=O)Nc1ccc(F)c(Cl)c1	none
Cc1cc(C(=O)Nc2ccc(S(=O)(=O)N3CCCC3)cc2)cs1	CHO-K1 Ca antag 25
CCCC(=O)N1CCN(Cc2ccc3c(c2)OCO3)CC1	none
CCN(C[C@H]1N[C@@](CC)(C(=O)OC)[C@H]2C(=O)N(Cc3ccccc3)C(=O)[C@@H]12)C(=O)c1ccc(C(C)(C)C)cc1	M1 antag 28
CCOc1ccccc1-n1c(=S)sc2c(=O)n(-c3ccccc3)c(=S)[nH]c21	none
O=C(NN=Cc1ccc(F)cc1)c1cccc(S(=O)(=O)N2CCCC2)c1	M1 antag 36
COc1ccc(CC(=O)Nc2ccccc2N2CCCC2)cc1OC	none
COC(=O)[C@@H]1CCCN1C(=O)c1ccc(OC2CCN(Cc3ccccn3)CC2)cc1	M1 PAM 28
COc1ccccc1N1CCN(C(=O)C2CCCN(S(=O)(=O)c3ccc4c(c3)CCCN4C(C)=O)C2)CC1 (stereo unspecified)	none
CCN1CCN(c2ccc(S(=O)(=O)N3CCOCC3)cc2NC(=O)c2ccc(Cl)cc2Cl)CC1	none
COc1ccc(S(=O)(=O)CCC(=O)N2CCN(c3ccc([N+](=O)[O-])cc3)CC2)cc1	M1 antag 48
CCCC(=O)NC(=S)Nc1ccc(N2CCN(C(=O)c3cccs3)CC2)cc1	CHO-K1 Ca ag 15
CCOC(=O)C1CCCN(CC(=O)c2ccc(F)cc2)C1 (stereo unspecified)	M1 antag 57, CHRM1 agonist 65
COc1cccc(Cn2c(=O)ccc3ccccc32)c1	none
Cn1cnnc1SCC(=O)Nc1ccc(Cl)cn1	CHO-K1 Ca antag 32.6
CCCCCc1ccc(OCCOCCn2c[n+](C)c3ccccc32)c(CCCCC)c1	M1 antag 79
N#CCC(=O)N1CCN(C(c2ccccc2)c2ccccc2)CC1	none
Cc1ccccc1OCC(=O)Nc1ccc(N2CCN(C)CC2)c(Cl)c1	M1 antag 45.3
Cc1ccc(-c2nnc(N3CCN(C(=O)COc4cccc(C)c4)CC3)c3ccccc23)cc1	none
O=C(COC(=O)/C=C/c1ccc(Cl)c(Cl)c1)NC1CCS(=O)(=O)C1 (stereo unspecified)	CHO-K1 Ca ag 16
Cc1ccc(SCC(=O)Nc2ccc(N3CCN(C)CC3)c(F)c2)c(C)c1	M1 antag 30
O=[N+]([O-])c1ccc(CSc2nc3ccccc3o2)cc1	none
CCN(CC)CCOC(=O)c1ccc(NC(=O)CCCN2C(=O)/C(=C/c3cccs3)SC2=S)cc1	M1 antag 36
C[N+](C)(C)C/C=C1/COCO1	M1 antag 96, CHRM1 agonist 91
CN(Cc1ccccc1)S(=O)(=O)c1ccc2c(c1)n(C)c(=O)c(=O)n2C	none
c1ccc(CN2CCN(C(c3ccccc3)c3ccccc3)CC2)cc1	M1 antag 44.2
Cc1ccc(S(=O)(=O)N2CCOCC2)cc1NC(=O)COC(=O)CCOc1ccc(C(C)(C)C)cc1	CHO-K1 Ca ag 16
CCN(CC)c1ccc2cc(-c3nnc(-c4ccncc4)o3)c(=O)oc2c1	CHO-K1 Ca ag 18.9, CHRM1 agonist 21.6
Cc1cnc(C(=O)OCC(=O)Nc2ccc(C)c(S(=O)(=O)N(C)C)c2)cn1	none
O=C(O)C1CCCCC1C(=O)NCCCN1CCCC1=O (stereo unspecified)	none
COc1ccc(NC(=O)CN2CCC(C(=O)c3ccc(F)cc3)CC2)c(OC)c1	CHO-K1 Ca ag 37
COC(=O)c1ccccc1NC(=O)N1CCN(C/C=C/c2ccccc2)CC1	none
Cc1cccc(OCC(=O)Nc2ccc(N3CCN(C(=O)c4ccco4)CC3)cc2)c1	CHO-K1 Ca ag 16, CHO-K1 Ca antag 29
Cc1ccc(C(=O)OCC(=O)NCCc2ccc(F)cc2)cc1S(=O)(=O)N1CCOCC1	none
CN(Cc1ccsc1)C(=O)CCc1nnc(CCCc2ccccc2)o1	none
Cc1ccc(S(=O)(=O)NCc2ccc(C(=O)NCCN(Cc3ccccc3)C(C)C)cc2)cc1	M1 antag 68
CN(C)CCOCCSc1ccc(Cl)cc1	none
Nn1c(SCC(=O)N2CCCC2)nnc1-c1cccs1	CHO-K1 Ca antag 27
C[C@@H](CN1CCC[C@H]1CN1C(N)=NC[C@@H]1Cc1ccccc1)N1C[C@@H](Cc2ccccc2)N(CCc2ccc(Cl)c(Cl)c2)C1=N	M1 antag 68
Cn1c(SCc2nc(-c3cccs3)no2)nnc1C1CCCCC1	none
Cc1ccc2c(C)c(C(=O)Nc3cccnc3)oc2c1	none
Cc1ccc(S(=O)(=O)CC2CSc3nc4ccccc4n32)cc1 (stereo unspecified)	CHO-K1 Ca antag 28
CC(C)(C)NC(=O)CSc1nc2ccc(NC(=O)CSc3nnnn3Cc3ccccc3)cc2s1	M1 antag 19.1
COc1ccc(/C(N)=N/OC(=O)CCc2ccccc2)cc1OC	none
CC(C)C[C@H]1CNC(=S)N1CC1CCN(CC2CCC(C(C)(C)C)CC2)CC1 (stereo partly specified)	M1 antag 76
CCc1cc(C(=O)OCC(=O)N2CCC(c3ccccc3)=N2)sc1C	M1 antag 48
Cc1ccc(-c2c(C(=O)N/N=C/c3ccc(C)o3)nnn2-c2nonc2N)cc1	none
O=S(CC(O)(c1ccccc1)c1ccccc1)CC(O)(c1ccccc1)c1ccccc1	none
O=C(Nc1nnc(-c2ccccc2)o1)c1nc2ccccc2s1	CHRM1 agonist 66.5
COc1cc(C2NC(=O)c3ccccc3O2)ccc1OC(C)C (stereo unspecified)	CHO-K1 Ca antag 25
C[C@]12C(=O)N(c3ccc(F)cc3)C(=O)N1[C@H]1c3ccccc3OC[C@@H]1[C@H]2c1ccccc1	M1 PAM parental 44
O=c1c2ccccc2nc(/C=C/c2ccc([N+](=O)[O-])cc2)n1CCCO	none
COC(=O)C[C@H]1C[C@@H]2c3cc(NC(=O)CN(C)C)ccc3O[C@@H]2[C@H](CO)O1	none
COc1cc(-c2noc(CCCC(=O)Nc3cccnc3)n2)cc(OC)c1OC	none
